HEK293 tox: cytotoxicity counter-screen for GLP-1 receptor inverse agonists | AID 624418 | 410,000 compounds, 0.13% hits | HEK293 cAMP-luciferase reporter cells, luminescence, 24 h | Potency, µM (top dose mostly 38.3 µM), for the others: top-dose activity change, negative = inhibition, most hits filed as inhibitors;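 note: loss of luciferase light is scored as toxicity; % is set by controls: 0 for no effect and ±100 for the full control effect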
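Compound-treated cells are incubated 24 hr at 37 deg C under 5% CO2 after a 12 hour attachment period, then luciferase detection reagent is added and luminescence is measured following 12 min at room temperature; lowered signal indicates toxicity.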
GLP1R ag: GLP-1 receptor (human) agonism | P43220 | HEK293 GLP-1R CRE-luciferase, luminescence, 4-6 h; cells express a hypersensitive GLP-1R form | Potency, µM (series often up to 45.6 µM), for the others: top-dose activation, usual class: activators | 380,000 compounds, 0.007% hits | AID 624172; note: % of control where 0% means no effect
GLP1R inv ag: GLP-1 receptor (human) inverse agonism | P43220 | HEK293 GLP-1R CRE-luciferase, luminescence, 24 h; GLP-1R form is constitutively active | Potency, µM (titrated, usually from 38.3 µM), without a hit: at the highest dose activity change, negative = inhibition, actives largely listed as inhibitors | 410,000 compounds, 1.6% hits | AID 624417; note: % is set by controls: 0 for no effect and ±100 for the full control effect; nearly all actives have a fitted effect of over 55% in size
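Constitutively active GLP-1R drives a cAMP-responsive luciferase in stably transfected HEK293 cells; test compounds are added after overnight (12 h) attachment and left 24 hr, and signal loss in luminescence marks inhibition.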
PTHR1 ag: agonists of human PTHR1 parathyroid hormone receptor | 410,000 compounds, 0.075% hits | Q03431 | HEK293 GP2 PTHR1 cells, GloSensor cAMP luminescence, 1 h | Potency, µM (titrated, usually from 115 µM), without a hit: at the highest dose activation, most hits filed as activators; note: nearly all actives have a fitted effect of over 55% in size
Target sequence (Q03431 whole entry, looked up): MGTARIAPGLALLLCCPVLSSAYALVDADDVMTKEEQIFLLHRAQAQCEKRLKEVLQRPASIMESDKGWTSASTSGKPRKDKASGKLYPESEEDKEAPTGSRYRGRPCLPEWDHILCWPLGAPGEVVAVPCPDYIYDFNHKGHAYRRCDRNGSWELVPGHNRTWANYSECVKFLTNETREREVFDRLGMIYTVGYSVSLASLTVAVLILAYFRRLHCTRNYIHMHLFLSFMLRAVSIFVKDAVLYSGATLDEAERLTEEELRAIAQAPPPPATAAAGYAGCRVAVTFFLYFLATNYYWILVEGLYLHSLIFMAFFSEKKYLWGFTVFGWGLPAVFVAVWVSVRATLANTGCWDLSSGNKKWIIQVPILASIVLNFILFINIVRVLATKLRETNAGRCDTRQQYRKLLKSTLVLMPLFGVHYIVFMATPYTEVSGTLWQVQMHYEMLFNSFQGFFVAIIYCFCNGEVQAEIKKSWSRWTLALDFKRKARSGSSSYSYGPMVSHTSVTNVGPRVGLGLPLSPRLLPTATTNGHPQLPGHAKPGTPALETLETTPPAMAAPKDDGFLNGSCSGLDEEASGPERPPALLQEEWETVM
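HEK-293-derived GP2 cells expressing PTHR1 and a GloSensor cAMP reporter, 3,000/well, plated overnight, given luciferin plus IBMX (each 0.5 mM as added) for 1 h at 37 °C, then compound for 1 h at 37 °C. Luminescence was read after 15 min at room temperature.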
* hit, by the source's call; i = inactive; u = inconclusive; x = no result given; [ ] = dose if it differs, or a comment. In the library only some 1.7% were active in any assay of this set; here they are far more common. Calls come from the whole dose curve; as a rule, active = well fitted curve in the direction sought with a large enough effect; inconclusive = small, poorly fitted or top-dose-only effect, or another doubt; inactive = no such curve, though single readings can be large; an effect the other way counts as inactive or inconclusive. Potency is the fitted concentration of half-maximal effect.

SMILES | HEK293 tox | GLP1R ag | GLP1R inv ag | PTHR1 ag
Cc1ccc(Cl)cc1N1CCN(C(=O)C2CCN(S(=O)(=O)c3ccc4c(c3)oc(=O)n4C)CC2)CC1 | 1.7% | x | u | i
C[C@@H]1C[C@@H]([C@H](O)CC2CC(=O)NC(=O)C2)C(=O)[C@@H](C)C1 | -37.6% | -19.0% | 0.794µM* | i
COc1ccccc1-c1nn2c(=O)cc(CN3CCN(C(=O)Nc4ccc(C)cc4Cl)CC3)nc2s1 | 4.4% | x | -21.5% | -45.6%
COc1cc(C=C2C(=O)NC(=O)NC2=O)ccc1OCc1ccc([N+](=O)[O-])cc1 | 9.0% | 6.4% | 3.4% | -23.8%
COc1cc(/C=C(/C)[N+](=O)[O-])ccc1OCc1ccccc1Cl | u | -8.1% | 7.08µM* | -29.4%
Cc1ccccc1S(=O)(=O)N1C[C@H]2[C@H]3C(=O)N(C4CCCCC4)C(=O)[C@H]3CC(=O)[C@H]2[C@@H]1c1ccc(Cl)cc1 | -0.9% | -1.2% | u | i
CCOc1cccc(CNCCc2c(C)[nH]c3ccc(OC(F)(F)F)cc23)c1O | u | -5.8% | 5.01µM* | -40.9%
O=C1NC(=O)C(=Cc2ccccc2OCCOc2ccc([N+](=O)[O-])cc2)C(=O)N1 | u | 6.4% | 10µM* | -36.4%
O=c1c2ccccc2nc(-c2cccs2)n1-c1ccccc1 | -0.3% | 12.0% | 2µM* | i
COc1ccc(CN(CCc2c[nH]c3ccccc23)Cc2ccc(OC)cc2)cc1 | u | -5.2% | 10µM* | -90.6%
c1ccc(Nc2nc(NCC3CCCO3)c3ccccc3n2)cc1 (configuration not stated) | u | -2.0% | 8.91µM* | -25.0%
CC(C)(Oc1ccc(Cl)cc1)C(=O)OCC(=O)N1CCN(c2ccccc2)CC1 | -11.6% | -4.0% | u | -34.5%
COc1ccc(C(C)=O)cc1CSc1nc(NCc2ccccc2)c2ccccc2n1 | u | x | -17.3% | i
Cc1ccc(Cn2nnnc2CN2CCC(n3nnc4cc(C(F)(F)F)ccc43)CC2)cc1 | -12.0% | -0.8% | 10µM* | -21.8%
CC(C)CNC(=S)N(Cc1ccco1)Cc1cc2cc3c(cc2[nH]c1=O)OCCO3 | u | 9.5% | u | -32.2%
O=C(Nc1cccc(Cl)c1)c1cc(S(=O)(=O)NCCc2ccc(Cl)cc2)ccc1F | u | -3.4% | 5.62µM* | i
COC(=O)C1=C(c2ccc(OCc3ccccc3)cc2)C[C@@H]2CC[C@H]1N2C(=O)NC1CCN(Cc2ccccc2)CC1 | u | 7.0% | 7.94µM* | -7.7%
Cc1ccccc1CN1CCN(Cc2ccccc2)CC1 | 6.9% | 0.6% | -21.8% | 44.7µM*
COc1ccccc1N1CCN(Cc2ccccc2Cl)CC1 | 0.5% | 0.4% | 0.0% | -18.2%[57.5 µM]
O=c1cc(CN2CCN(S(=O)(=O)c3cccc(Cl)c3)CC2)c2ccc(O)cc2o1 | 380.7% | 13.4% | u | -15.4%
CC/C(=C(\c1ccc(O)cc1)c1ccc(OCCN(C)C)cc1)c1ccccc1 | -6.1% | 16.6% | u | -16.7%
COc1cc(C(=O)NCCSc2c(-c3ccccc3)[nH]c3ccccc23)cc(OC)c1OC | 1.6% | x | u | i
COC(=O)C1=C(c2ccc(OC(F)(F)F)cc2)C[C@@H]2CC[C@H]1N2C(=O)NCc1cccc2ccccc12 | 0.9% | 0.9% | 7.94µM* | -8.8%
CC(=O)OC1(C)CC(C)C(=O)C(C(O)CC2CC(=O)NC(=O)C2)C1 (configuration not stated) | 15.3% | -5.1% | -77.4% | -59.7%
CC[C@H](O)C(C[C@H](C)N(C)C)(c1ccccc1)c1ccccc1 | x | 7.9%[96 µM] | x | x
SMILES | HEK293 tox | GLP1R ag | GLP1R inv ag | PTHR1 ag
CN1C2CCC1CC(OC(=O)c1ccc([N+](=O)[O-])cc1)C2 (configuration not stated) | 6.8% | -4.4% | 3.98µM* | i
Cc1nc2ccccc2c(=O)n1-c1cccc(O)c1 | 17.4% | 14.7% | 24.3% | -20.3%[57.5 µM]
O=C(NCc1ccc2c(c1)CCN2C(=O)c1ccccc1)Nc1cccc(C(F)(F)F)c1 | -22.8% | x | 3.98µM* | -75.6%
c1ccc2c[n+](CCCCCCCCCC[n+]3ccc4ccccc4c3)ccc2c1 | x | x | x | -27.3%[57.5 µM]
COCCNCCOc1ccc(C(C)(C)c2ccccc2)cc1 | -4.7% | 9.0% | 10µM* | -4.5%
COc1cc(CC(C)N)c(OC)cc1C (configuration not stated) | x | -1.4%[110 µM] | x | x
CCC(=O)c1ccc2c(c1)N(CCCN(C)C)c1ccccc1S2 | u | 15.6% | 11.2µM* | i
CCc1ccc(NC(=O)c2cnc3sc(N4CCCC4)nn3c2=O)cc1 | -1.6% | x | -4.4% | -35.1%
CCOC(=O)c1c(C)n(-c2ccc(C)cc2)c2c(C(C(C)=O)C(=O)O)c(Br)c(O)c(O)c12 (configuration not stated) | u | 19.3% | -25.0% | -47.0%[57.5 µM]
O=C(Cn1ncc(Cl)c(Cl)c1=O)NCC1CCCCC1 | 10µM* | -22.9% | u | -25.4%
OC(c1ccccc1)(c1ccc(Cl)cc1)C1CN2CCC1CC2 (configuration not stated) | u | 0.9% | 1.58µM* | 20.9%
CCOP(=O)(OCC)c1nc(-c2ccc(Cl)cc2)oc1NCc1ccccc1 | -13.7% | -5.9% | u | -6.7%
Cc1cccc(C(=O)N2CCC(=O)N(C(COCc3cccc(Cl)c3)Cc3ccccc3)CC2)c1 (configuration not stated) | -8.1% | 3.8% | 8.91µM* | i
O=C(c1ccccc1Cl)N1CCC(c2nc3ccccc3s2)CC1 | 1.6% | x | -25.0% | -39.3%
Cc1c(N)nc([C@@H](CC(N)=O)NC[C@H](N)C(N)=O)nc1C(=O)N[C@H](C(=O)N[C@H](C)[C@H](O)[C@H](C)C(=O)N[C@@H](C(=O)NCCc1nc(-c2nc(C(=O)NCCC[S+](C)C)cs2)cs1)[C@H](C)O)[C@H](O[C@@H]1O[C@@H](CO)[C@@H](O)[C@H](O)[C@@H]1O[C@H]1O[C@H](CO)[C@H](O)[C@H](OC(N)=O)[C@@H]1O)c1cnc[nH]1 | x | -5.7% | x | x
COc1ccc2c(c1)C(c1ccc(N(CCCl)CCCl)cc1)=NCC2 | -29.6% | 17.5% | 10µM* | i
Cc1cc(N=Nc2ccccc2C)ccc1N | -21.2% | 17.4% | 10µM* | -23.0%
Cc1ccsc1C(=O)C1CCCN(Cc2ccc(-n3cccn3)cc2)C1 (configuration not stated) | -14.0% | 5.8% | 10µM* | -17.5%
